Among all 310,000 compounds or so, about 14,000 (4.5%) showed an effect of 50% or more. Effects have a minus sign here. For the sample, strong results were picked, then their nearest neighbours and some compounds at random.

The values below come from article PMC4336329 (PLoS ONE, 2015).
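Further: peak tail current of the secondary pulse compared with the same well before compound.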

human ether-à-go-go-related gene (hERG) potassium channel, sequence (Q12809 whole entry, looked up): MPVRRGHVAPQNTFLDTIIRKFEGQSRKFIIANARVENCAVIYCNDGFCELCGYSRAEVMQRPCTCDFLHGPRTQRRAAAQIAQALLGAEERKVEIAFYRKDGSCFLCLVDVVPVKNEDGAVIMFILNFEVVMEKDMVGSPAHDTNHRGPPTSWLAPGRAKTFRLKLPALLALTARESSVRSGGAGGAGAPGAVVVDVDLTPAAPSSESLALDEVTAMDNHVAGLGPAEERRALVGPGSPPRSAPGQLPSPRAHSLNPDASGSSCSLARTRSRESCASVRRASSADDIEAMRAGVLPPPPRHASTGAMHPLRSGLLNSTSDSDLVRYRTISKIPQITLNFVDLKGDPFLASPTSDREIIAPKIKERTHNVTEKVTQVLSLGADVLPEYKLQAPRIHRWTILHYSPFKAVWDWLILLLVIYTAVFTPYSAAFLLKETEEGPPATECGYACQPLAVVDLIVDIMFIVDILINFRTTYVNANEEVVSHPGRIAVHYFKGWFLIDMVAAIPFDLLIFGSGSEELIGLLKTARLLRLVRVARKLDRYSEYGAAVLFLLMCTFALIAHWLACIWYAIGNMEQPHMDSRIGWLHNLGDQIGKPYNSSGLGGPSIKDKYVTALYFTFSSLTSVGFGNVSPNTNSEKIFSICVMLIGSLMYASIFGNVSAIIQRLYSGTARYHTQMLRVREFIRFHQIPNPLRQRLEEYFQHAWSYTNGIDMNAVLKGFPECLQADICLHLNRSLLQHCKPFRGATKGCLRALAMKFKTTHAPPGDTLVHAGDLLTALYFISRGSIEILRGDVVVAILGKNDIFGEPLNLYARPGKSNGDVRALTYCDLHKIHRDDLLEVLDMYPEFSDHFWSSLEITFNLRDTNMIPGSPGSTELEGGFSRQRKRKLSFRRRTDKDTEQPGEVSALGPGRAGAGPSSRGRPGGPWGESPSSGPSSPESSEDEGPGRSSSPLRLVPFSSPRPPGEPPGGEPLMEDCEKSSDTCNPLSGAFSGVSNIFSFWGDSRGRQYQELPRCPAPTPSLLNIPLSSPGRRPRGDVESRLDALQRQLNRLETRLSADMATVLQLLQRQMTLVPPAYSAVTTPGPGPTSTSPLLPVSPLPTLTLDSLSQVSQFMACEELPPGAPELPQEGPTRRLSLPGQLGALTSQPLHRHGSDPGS

This assay addresses human ether-à-go-go-related gene (hERG) potassium channel (human, UniProt Q12809). The experiment in a line: primary screen, population patch clamp on CHO cells stably expressing hERG; higher = less effect of the substance.
Regarding `COc1ccc(C(=O)Nc2ccnn2C2CCN(Cc3cnn(C)c3)CC2)cc1`, the “hERG current change (%, negative = inhibition) at 10uM” value is reported as 6.81%.

Regarding `Cc1cc(C)c2[nH]c(C(=O)N3CCC(n4nccc4NC(=O)C4CC4)CC3)c(C)c2c1`, the “hERG current change (%, negative = inhibition) at 10uM” value is reported as -44.6%.

Consider `CCn1c(=O)cc(SCC(=O)NCCC2=CCCCC2)c2ccccc21`, for which the “hERG current change (%, negative = inhibition) at 10uM” value came out at -6.46%.

For the compound `COc1ccc(N(CC(=O)N2CCN(Cc3ccc4c(c3)OCO4)CC2)S(C)(=O)=O)cc1OC`, the “hERG current change (%, negative = inhibition) at 10uM” value is reported as 9.47%.

Consider `Clc1ccc(-c2cnc3n2CCCCC3)cc1`, for which the “hERG current change (%, negative = inhibition) at 10uM” value is reported as -46.4%.

For the compound `S=C(NCCCN1CCOCC1)N1CCN(c2cccc(Cl)c2)CC1`, the “hERG current change (%, negative = inhibition) at 10uM” value is on record as -40.2%.

Take `O=C(Nc1ccc(NC(=O)c2cccs2)c(Cl)c1)c1ccco1`: the “hERG current change (%, negative = inhibition) at 10uM” value is -39.4%.

In the case of `COCc1ccc(C(=O)N2CCCC(N3CCN(c4ccccc4C)CC3)C2)s1` (stereo not shown), the “hERG current change (%, negative = inhibition) at 10uM” value is -34.7%.

For `CC(C)CC1c2[nH]c3ccccc3c2CCN1C(=O)c1cnccn1` (stereo not shown), the “hERG current change (%, negative = inhibition) at 10uM” value is reported as 3.61%.

Take `CN1CCc2nc(SC(C(=O)O)c3ccccc3)c(C#N)c(-c3cccs3)c2C1` (stereo not shown): the “hERG current change (%, negative = inhibition) at 10uM” value is given as 19.4%.

Take `N#CCSc1nnc(-c2ccccc2O)n1CCc1ccccc1`: the “hERG current change (%, negative = inhibition) at 10uM” value is reported as -10.7%.

As to `C=CCn1c(SCC(=O)Nc2ccc(F)cc2)nnc1-c1cnccn1`, the “hERG current change (%, negative = inhibition) at 10uM” value was -58.9%.

Consider `Cl.O=C1CSC(c2cccc([N+](=O)[O-])c2)N1CCN1CCCCC1` (stereo not shown), for which the “hERG current change (%, negative = inhibition) at 10uM” value is listed as -21.4%.

Take `CN(C(=O)c1ccc(Cl)c([N+](=O)[O-])c1)C1(C)CCS(=O)(=O)C1` (stereo not shown): the “hERG current change (%, negative = inhibition) at 10uM” value is given as -10.9%.

As for `Cc1nn(-c2ccc(C(=O)OC(C)C)cc2)c(C)c1[N+](=O)[O-]`, the “hERG current change (%, negative = inhibition) at 10uM” value was found to be 4.98%.

On to `Oc1ccc(C2=Nn3c(nnc3-c3ccco3)SC2)cc1O`, for which the “hERG current change (%, negative = inhibition) at 10uM” value is listed as 0.591%.

`COc1ccc(C(CCN2CCOCC2)c2c(OC)cc(OC)c3c(C)cc(=O)oc23)cc1` (stereo not shown): the “hERG current change (%, negative = inhibition) at 10uM” value is -69.2%.

With `COc1ccc(S(=O)(=O)N2CCN(CC(=O)c3ccc(O)c(O)c3)CC2)cc1`, the “hERG current change (%, negative = inhibition) at 10uM” value is recorded as -45%.

With `O=c1c2ccccc2nc(Cc2ccccc2)n1-c1ccc(O)cc1`, the “hERG current change (%, negative = inhibition) at 10uM” value was -23.9%.

`CCN(CC)CCNc1nc2c(c(=O)[nH]c(=O)n2C)n1CC(O)COc1ccc(Cl)cc1Cl` (stereo not shown): the “hERG current change (%, negative = inhibition) at 10uM” value is -70.2%.

Turning to `COc1ccc(C(=O)CSc2ccc(-c3ccco3)nn2)cc1`, the “hERG current change (%, negative = inhibition) at 10uM” value is reported as -78.1%.

In the case of `Cc1ccc(Cn2c(NS(=O)(=O)c3ccccc3)nc3ccccc32)cc1`, the “hERG current change (%, negative = inhibition) at 10uM” value was 21.3%.

`CCN1CCCC1CNC(=O)Cn1ncc2c(=O)oc3ccc(C)cc3c21` (stereo not shown): the “hERG current change (%, negative = inhibition) at 10uM” value was -2.33%.

For `O=[N+]([O-])c1cc(Br)c(O)c(/C=N/Nc2nnnn2-c2cccc3ccccc23)c1`, the “hERG current change (%, negative = inhibition) at 10uM” value is reported as 0.778%.

In the case of `Cl.OCCNc1nc(-c2ccccc2)nc2ccccc12`, the “hERG current change (%, negative = inhibition) at 10uM” value is given as 2.57%.

As for `Cc1nnc(SC(C)C(=O)Nc2ccc(Cl)cn2)n1Cc1ccccc1` (stereo not shown), the “hERG current change (%, negative = inhibition) at 10uM” value came to -17.3%.

Consider `COc1cc2nc(N(CCN(C)C)C(=O)c3ccc(S(=O)(=O)N(C)CC4CCCO4)cc3)sc2cc1OC.Cl` (stereo not shown), for which the “hERG current change (%, negative = inhibition) at 10uM” value is -9.01%.

As for `COc1ccc(N2CCN(S(=O)(=O)/C=C/c3ccccc3)CC2)cc1`, the “hERG current change (%, negative = inhibition) at 10uM” value turned out to be 1.54%.

Consider `CC(NC(=O)c1ccccc1[N+](=O)[O-])C1CC2CCC1C2` (stereo not shown), for which the “hERG current change (%, negative = inhibition) at 10uM” value came out at 5.96%.

Consider `O=C(/C=C/c1ccc2c(c1)OCO2)Nc1cccnc1`, for which the “hERG current change (%, negative = inhibition) at 10uM” value was -66.4%.

Turning to `CC1=C(C(=O)N2CCCCCC2)C2(CCC(C)CC2)OC1=O` (stereo not shown), the “hERG current change (%, negative = inhibition) at 10uM” value is listed as 2.11%.

For `CCOC(=O)C(CC)/C(C)=N\NC(=O)c1cccc(C)c1` (stereo not shown), the “hERG current change (%, negative = inhibition) at 10uM” value is 35.5%.

As for `CCCOc1ccc(C(=O)OCCN(CC)CC)cc1N.Cl`, the “hERG current change (%, negative = inhibition) at 10uM” value was -51.9%.

`COc1cccc(N2CCN(C(=O)c3ccc(CS(=O)Cc4ccc(Cl)cc4)o3)CC2)c1` (stereo not shown): the “hERG current change (%, negative = inhibition) at 10uM” value was -41.8%.

Consider `O=C(CN1CCN(C/C=C/c2ccccc2)CC1)NC(=O)NC1CCCCC1`, for which the “hERG current change (%, negative = inhibition) at 10uM” value was -74.8%.

Consider `CC(=O)c1cccc(OCC(O)CN2CCN(S(=O)(=O)c3c(F)cccc3F)CC2)c1.O=C(O)C(=O)O` (stereo not shown), for which the “hERG current change (%, negative = inhibition) at 10uM” value was -31%.

As for `O=C(CCNNC(=O)c1ccncc1)NCc1ccccc1`, the “hERG current change (%, negative = inhibition) at 10uM” value is given as 9.98%.

As to `O=S(=O)(NCCc1cn2ccccc2n1)c1ccc(-c2ccccc2)cc1`, the “hERG current change (%, negative = inhibition) at 10uM” value is given as -62%.

As for `CCN(CC(=O)Nc1ccc(NC(C)=O)cc1)C(=O)/C=C/c1cn(-c2ccccc2)nc1-c1ccc(F)cc1`, the “hERG current change (%, negative = inhibition) at 10uM” value is 5.58%.

For the compound `Br.CC(C)(C)C(=O)Cn1c(NCCCO)nc2ccccc21`, the “hERG current change (%, negative = inhibition) at 10uM” value turned out to be -7.81%.

Take `CCS(=O)(=O)N1CCC(C(=O)Oc2ccccc2OC)CC1`: the “hERG current change (%, negative = inhibition) at 10uM” value worked out at 18.5%.

Consider `O=C(CCN1CCN(c2ccccc2F)CC1)Nc1ccc(F)cc1`, for which the “hERG current change (%, negative = inhibition) at 10uM” value is listed as -18.3%.

Consider `O=C(/C=C\c1ccco1)Nc1ccc(N2CCN(C(=O)c3ccccc3)CC2)cc1`, for which the “hERG current change (%, negative = inhibition) at 10uM” value is recorded as -55.7%.

Consider `COc1ccc(-c2csc(NC(=O)CSCC(=O)Nc3cc(C)on3)n2)cc1OC`, for which the “hERG current change (%, negative = inhibition) at 10uM” value was 1.07%.

`CN1CCN(c2nc3c(c(=O)[nH]c(=O)n3C)n2CCCSc2nnnn2-c2ccccc2)CC1`: the “hERG current change (%, negative = inhibition) at 10uM” value was -51.2%.

Consider `CCC1(C)Cc2c(sc3nc(SC)nc(N)c23)CO1` (stereo not shown), for which the “hERG current change (%, negative = inhibition) at 10uM” value was -7.82%.

With `CC1CC(C)CN(C(=O)CSCC(=O)O)C1` (stereo not shown), the “hERG current change (%, negative = inhibition) at 10uM” value was 1.3%.

Regarding `Nc1c(Cl)cc(C(=O)c2c3ccccc3[n+]([O-])n2CCC[NH3+])cc1Cl.[Cl-]`, the “hERG current change (%, negative = inhibition) at 10uM” value was found to be -20.9%.

Take `O=C(O)CCSc1nc2ccccc2n1Cc1ccccc1`: the “hERG current change (%, negative = inhibition) at 10uM” value is listed as 24.1%.

Turning to `CCOc1ccccc1NC(=O)c1cccc2c1C(=O)N(C1CCCCC1)C2`, the “hERG current change (%, negative = inhibition) at 10uM” value worked out at 9.57%.

Regarding `Cl.O=C(Nc1cc(F)cc(F)c1)c1ccc(NCCCN2CCCCCC2)c([N+](=O)[O-])c1`, the “hERG current change (%, negative = inhibition) at 10uM” value is listed as -72.1%.

Turning to `COc1ccc(-c2c(C(C)=O)c(C)nc3sc4c(=N)n(N)cnc4c23)cc1`, the “hERG current change (%, negative = inhibition) at 10uM” value is reported as 3.48%.

For `COc1ccc(-n2c(-c3ccc(Br)cc3)c[n+]3c2SC(C)C3)cc1.[Br-]` (stereo not shown), the “hERG current change (%, negative = inhibition) at 10uM” value is -72.6%.

Take `Cc1ccccc1NC(=O)CSc1nnnn1C`: the “hERG current change (%, negative = inhibition) at 10uM” value is given as 6.94%.

For the compound `COc1cccc(C(=O)C2CCCN(Cc3cccn3-c3cccnc3)C2)c1` (stereo not shown), the “hERG current change (%, negative = inhibition) at 10uM” value was -29%.

For the compound `CCN(CC)CCCN(C(=O)c1cccs1)c1nc(-c2ccc(OC)cc2)cs1`, the “hERG current change (%, negative = inhibition) at 10uM” value is -83.3%.

In the case of `CCN(CC)CCn1c(C)nc2ccccc21.Cl`, the “hERG current change (%, negative = inhibition) at 10uM” value came to -9.07%.

Consider `COc1ccccc1C(=O)OCC(=O)Nc1cc(S(=O)(=O)N2CCOCC2)ccc1N1CCCC1`, for which the “hERG current change (%, negative = inhibition) at 10uM” value is -7.82%.

`CCOC(=O)CN1CC23C=CC(O2)C(C(=O)Nc2cc(OC)ccc2OC)C3C1=O` (stereo not shown): the “hERG current change (%, negative = inhibition) at 10uM” value is recorded as -3.04%.

As to `O=C(O/N=C1\CCCc2ccccc21)C1CC1`, the “hERG current change (%, negative = inhibition) at 10uM” value is on record as 14.4%.

For the compound `O=CN1CCN(C(=O)c2cccc([N+](=O)[O-])c2)CC1`, the “hERG current change (%, negative = inhibition) at 10uM” value worked out at -4.11%.

Regarding `CCSC1=N/C(=C\C=C2/Oc3ccccc3N2CC)C(=O)S1`, the “hERG current change (%, negative = inhibition) at 10uM” value is reported as -3.2%.

As to `Cc1ccc(C)c(CN2CCSCC2)c1`, the “hERG current change (%, negative = inhibition) at 10uM” value was determined as 17.3%.

Take `CCOC(=O)C1CCN(C(=O)C2CCCN(S(=O)(=O)c3ccc(OC)c(Cl)c3)C2)CC1` (stereo not shown): the “hERG current change (%, negative = inhibition) at 10uM” value is -67.2%.
